Screening results deposited in PubChem by National Center for Advancing Translational Sciences (NCATS).
In the library only some 6% were active in any assay of this set; here they are far more common.
Tau fibril FP: tau fibrillization inhibition (FP). P10636. K18 P301L tau heparin fibrillization, Alexa594 FP, 6 h. Potency, µM (top dose mostly 57.7 µM), hits mostly inhibitors. 280,000 compounds, 0.39% hits; further: nearly all actives have a fitted effect of over 55% in size
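Read-out: fluorescence polarization of Alexa 594-labeled tau (0.24 uM), 555 nm excitation, 632 nm emission. Mixtures held 15 uM unlabeled K18 P301L, compound and 20 uM heparin, pH 7 acetate buffer, incubated 6 hr at 37 C.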
Sfp PPTase inh: inhibitors of Bacillus subtilis Sfp phosphopantetheinyl transferase | AID 1490 | Q9F4F7 | 310,000 compounds, 3.5% hits | Biochemical Sfp PPTase activity, qHTS | Potency, µM, actives largely listed as inhibitors;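 further: the enzyme is Sfp with the accession as filed and its product quenches rhodamine fluorescence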
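Reaction rates are the 30-min fluorescence difference (ex 525, em 598 nm) in wells containing 15 nM Sfp, 5 uM rhodamine-CoA and 12.5 uM BHQ-2-YbbR at pH 7.6 with 10 mM MgCl2.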
Tau fluor cs: counter-screen for tau fibril formation inhibitors; tau K18 P301L Alexa594 fluorescence, heparin fibrillization; Potency, µM (series often up to 57.7 µM); 280,000 compounds, 0.93% hits; further: nearly all actives have a fitted effect of over 55% in size
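Human tau K18 P301L (15 uM unlabeled, 0.24 uM Alexa 594-labeled) in 100 mM sodium acetate pH 7 with 20 uM heparin, 6 hr at 37 C. ThT 30 uM added, 1 hr ambient; Alexa 594 FP and total fluorescence read at 555/632 nm.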
Tau ThT inhib: inhibitors of human tau fibril formation, thioflavin T binding; P10636; recombinant tau K18 P301L, heparin-induced fibrillization, ThT fluorescence; Potency, µM (top dose mostly 57.4 µM), usual class: inhibitors; 270,000 compounds, 2.1% hits; AID 1460; further: nearly all actives have a fitted effect of over 55% in size
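ThT emission at 510 nm, taken 1 hr after adding 30 uM dye, quantifies aggregates formed when 20 uM heparin acts on human tau K18 P301L for 6 hr at 37 C.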
PLK1 PBD inh: blocks phosphopeptide binding to human PLK1 polo-box domain; 360,000 compounds, 2.8% hits; Potency, µM, hits mostly inhibitors; Plk1 PBD binding of FITC phosphopeptide, fluorescence polarization; further: series mostly up to about 57 µM; nearly all actives have a fitted effect of over 65% in size
Target sequence (P53350 whole entry, looked up, the tested form may be a part): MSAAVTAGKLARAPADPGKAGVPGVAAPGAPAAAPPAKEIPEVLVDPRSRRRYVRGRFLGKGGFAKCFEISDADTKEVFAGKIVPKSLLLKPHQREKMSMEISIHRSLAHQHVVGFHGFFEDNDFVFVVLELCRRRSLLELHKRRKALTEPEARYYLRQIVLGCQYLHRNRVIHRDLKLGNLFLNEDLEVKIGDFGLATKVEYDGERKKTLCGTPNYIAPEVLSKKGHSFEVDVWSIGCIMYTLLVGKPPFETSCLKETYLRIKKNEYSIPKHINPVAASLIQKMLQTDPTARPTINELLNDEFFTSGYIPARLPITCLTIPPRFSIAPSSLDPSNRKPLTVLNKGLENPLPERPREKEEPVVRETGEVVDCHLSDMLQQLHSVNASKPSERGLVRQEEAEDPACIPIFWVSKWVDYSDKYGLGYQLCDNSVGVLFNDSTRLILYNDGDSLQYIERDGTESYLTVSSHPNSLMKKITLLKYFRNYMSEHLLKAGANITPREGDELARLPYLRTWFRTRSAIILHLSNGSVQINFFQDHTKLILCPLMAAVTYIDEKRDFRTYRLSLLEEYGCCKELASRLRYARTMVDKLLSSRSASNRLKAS
VDR inh: blocks the human vitamin D receptor | Potency, µM, usual class: inhibitors | 400,000 compounds, 0.93% hits | P11473 | VDR-SRC2-3 peptide fluorescence polarization, 2 h
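Inhibition of the VDR/SRC2-3 peptide interaction is quantified by fluorescence polarization. Compounds (23 nl, pintool) incubate with the reagents for 2 hours at ambient room temperature.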
Sfp inh conf: confirmation of Bacillus subtilis Sfp PPTase inhibitors | shares compounds with Sfp PPTase inh | AID 2701 | Potency, µM (series often up to 114 µM), most hits filed as inhibitors | Sfp PPTase enzymatic assay, qHTS titration | 380 compounds, 79% hits
Sfp PPTase gel: Inhibits B. subtilis Sfp phosphopantetheinylation; 210 compounds, 20% hits; shares compounds with Sfp PPTase inh; purified Sfp, gel-based phosphopantetheinylation read-out; Potency, µM, hits mostly inhibitors;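 active means potency below 100 µM; inconclusive means dose-dependent response but potency above 100 µM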;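 further: potency is an IC50 for inhibitors of Sfp transfer activity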
Large screens that a line does not name were inactive (follow-up assays come after a bar, where shown); ! = a repeat was not active. Unless noted, the call rests on the fitted dose curve; in most records, active means well fitted curve in the direction sought with a large enough effect; inconclusive means small, poorly fitted or top-dose-only effect, or another doubt; inactive means no such curve, though single readings can be large; an effect the other way counts as inactive or inconclusive.

CCOC(=O)c1c(NC(=O)c2ccccc2Cl)sc2c1CCc1ccccc1-2	Sfp PPTase inh 11.2µM, Tau ThT inhib inconclusive, PLK1 PBD inh 6.7µM, VDR inh inconclusive | Sfp inh conf 9.37µM
O=C(CCSc1ccccn1)Nc1ccc(Br)cc1	none
COc1ccccc1CC(Cc1nc2ccccc2[nH]1)c1nc2ccccc2[nH]1 (stereo not given)	Sfp PPTase inh 5.01µM, Tau fluor cs inconclusive | Sfp inh conf 16.7µM
N#Cc1cccc(S(=O)(=O)NCC(=O)OCC(=O)NCc2ccccc2)c1	none (no result: Tau fibril FP, Sfp PPTase inh, Tau fluor cs, Tau ThT inhib)
CCOc1ccc(C(=O)CC(NCc2cccs2)C(=O)O)cc1 (stereo not given)	Tau fibril FP inconclusive, Sfp PPTase inh 11µM, Tau ThT inhib inconclusive, VDR inh 25µM | Sfp inh conf 37µM
CC(=O)O[C@@]12CO[C@@H]1C[C@H](O)[C@@]1(C)C(=O)[C@H](O)C3=C(C)[C@@H](OC(=O)C(O)[C@@H](NC(=O)OC(C)(C)C)c4ccccc4)C[C@@](O)([C@@H](OC(=O)c4ccccc4)[C@H]21)C3(C)C (stereo not given in full)	Sfp PPTase inh 6.3µM (no result: Tau fibril FP, Tau fluor cs, Tau ThT inhib, PLK1 PBD inh) | Sfp inh conf 15µM | Sfp PPTase gel inactive
C(=N\Nc1nc2ccccc2s1)/c1ccccn1	Tau ThT inhib inconclusive
COc1ccc(S(=O)(=O)N2CCOCC2)cc1NC(=O)CN1CCN(C)CC1	none (no result: Tau fibril FP, Sfp PPTase inh, Tau fluor cs, Tau ThT inhib)
Cc1cccc(Nc2nc(NCc3ccco3)c3ccccc3n2)c1	Tau fibril FP inconclusive, Sfp PPTase inh 2.51µM, Tau fluor cs inconclusive | Sfp inh conf 37.3µM | Sfp PPTase gel inactive
NC(=O)NC(CC(=O)N1CCc2ccccc2C1)c1ccc(Cl)cc1 (stereo not given)	none (no result: Tau fibril FP, Tau fluor cs, Tau ThT inhib)
CCOC(=O)C(NC(=O)CC)(Nc1nc2c(s1)CCCC2)C(F)(F)F (stereo not given)	none
Clc1ccccc1-c1nn2c(-c3ccncc3)nnc2s1	Sfp PPTase inh 16µM, PLK1 PBD inh 24µM, VDR inh inconclusive | Sfp inh conf 13µM
NC(=O)CSc1nc2scc(-c3ccco3)c2c(=O)n1-c1ccccc1	Tau fibril FP inconclusive, Sfp PPTase inh 6.3µM, Tau ThT inhib inconclusive, VDR inh 79µM | Sfp inh conf 15µM
C=CC1=C(C(=O)O)N2C(=O)[C@@H](NC(=O)C(N=O)c3csc(N)n3)[C@H]2SC1 (stereo not given in full)	Sfp PPTase inh 31.6µM, VDR inh 44.7µM (no result: PLK1 PBD inh) | Sfp inh conf 41.8µM | Sfp PPTase gel 55.6µM
CC(=O)N1CCC2(CC1)C/C(=N\NC(=S)Nc1ccccc1C)c1cc(O)ccc1O2	Tau fluor cs inconclusive, Tau ThT inhib inconclusive
COc1ccc(OCc2ccc(-c3nc(C#N)c(N4CCC(C)CC4)o3)o2)cc1	Tau fluor cs inconclusive (no result: Sfp PPTase inh, PLK1 PBD inh)
CCN(CC)S(=O)(=O)c1cc(-c2ccc(=O)n(C(C)C(=O)Nc3cccc(C#N)c3)n2)ccc1C (stereo not given)	Tau fluor cs inconclusive (no result: Sfp PPTase inh, PLK1 PBD inh)
CCc1ccc(-n2c(=O)c3c4c(sc3n(CC(=O)NCCCOC)c2=O)CCC4)cc1	none (no result: Sfp PPTase inh, PLK1 PBD inh)
Cc1ccccc1-c1nc2c3ccccc3nc(=S)n2[nH]1	none (no result: Tau fibril FP, Tau fluor cs, Tau ThT inhib)
CCOC(=O)N1CCN(S(=O)(=O)/C=C/c2ccccc2)CC1	none
Cc1cc(=O)c(C(=O)N[C@@H](C(=O)N[C@@H]2C(=O)N3C(C(=O)O)=C(CSc4nnnn4C)CS[C@H]23)c2ccc(O)cc2)c[nH]1	VDR inh inconclusive (no result: Tau fibril FP, Tau fluor cs, Tau ThT inhib, PLK1 PBD inh)
CC1=C(C(N)=O)N2C(=O)[C@@H](NC(=O)Cc3ccccc3)C2SC1 (stereo not given in full)	Sfp PPTase inh 25.1µM (no result: PLK1 PBD inh) | Sfp inh conf 4.49µM | Sfp PPTase gel 0.92µM
NC(=O)N1c2ccccc2CC(=O)c2ccccc21	Sfp PPTase inh 35.5µM!, Tau ThT inhib inconclusive, VDR inh 50.1µM! | Sfp inh conf 46.9µM | Sfp PPTase gel inactive
O=C(CSc1nc2scc(-c3ccco3)c2c(=O)n1-c1ccccc1)NCC1CCCO1 (stereo not given)	Sfp PPTase inh 1.3µM, Tau ThT inhib inconclusive | Sfp inh conf 42µM
COc1cc(/C=C2/SC(=S)N(CC(=O)Nc3nc4ccccc4s3)C2=O)cc(OC)c1OC	Tau fluor cs inconclusive, Tau ThT inhib inconclusive
CC(C)C[C@H]1CN(CCCC[C@@H]2CNC(=O)C(=O)N2CC2CCCCC2)C(=O)C(=O)N1CCc1ccc(O)cc1	none (no result: Tau fibril FP, Sfp PPTase inh, Tau fluor cs, Tau ThT inhib, VDR inh)
